Test results published in PubChem BioAssay.
For some of these results: Entries with a potency or affinity are not part of this list. Active and inactive are the calls of the source. Unless noted, no rule for the calls is given here.

Experiments:
[1] = antimalarial activity against Dd2 strain (AID 2302;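 active = growth inhibition above 50% at the single 2 µM test dose, taken to imply half-maximal potency below 2 µM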;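 also: 0% = DMSO untreated growth and 100% = chloroquine plus artemisinin killed control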); settings: P. falciparum Dd2 in RBCs, LDH growth readout, 72 h; at 2 µM; active compounds read high
[2] = HepG2 cytotoxicity, primary screen, cytotoxicity control for P. falciparum antimalarial project, cell-based, ATP luminescence (AID 2303;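 active = inhibition above 50%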;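 also: 0% = DMSO wells and 100% = digitonin-killed cells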); settings: HepG2 viability, 24-48 h, at 10 µM, active compounds read high
[3] = molecular target: L-lactate dehydrogenase (Plasmodium falciparum (isolate CDC / Honduras)) (UniProt Q27743); experiment: PfLDH activity inhibition – cell lysate, 3D7 strain, counter-screen for P. falciparum growth inhibition project (AID 2304);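 also: 0% = vehicle and 100% = reference inhibitor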; settings: P. falciparum 3D7 crude extract, LDH APAD/NBT absorbance; at 2 µM; active compounds read high
[4] = inhibition of 3D7 malaria parasite growth – strain 3D7 (AID 2306);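 also: 0% = DMSO wells and 100% = chloroquine plus artemisinin control wells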; settings: P. falciparum 3D7 erythrocytic growth, LDH absorbance, 72 h; at 2 µM; active compounds read high
[5] = molecular target: Calcium-dependent protein kinase 1 (Plasmodium falciparum (isolate 3D7)) (UniProt P62344); experiment: PfCDPK1 kinase inhibitors, biochemical, TCAMS library (AID 1159585; cut-off not given, nearly all actives have IC50 up to about 0.98 µM;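 also: inhibitors leave more ATP so luminescence rises with inhibition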); settings: recombinant PfCDPK1, Kinase-Glo ATP depletion luminescence
[6] = molecular target: Plasmodium falciparum protein kinase 6 (PK6, PF3D7_1337100) (UniProt Q8IDW1); experiment: PfPK6 kinase inhibitors, biochemical, TCAMS library (AID 1159586); settings: recombinant PfPK6, Kinase-Glo ATP depletion luminescence
[7] = molecular target: Protein kinase 7 (PK7), Plasmodium falciparum 3D7 (PF3D7_0213400) (UniProt Q7YTF7); experiment: inhibition of Plasmodium PK7 catalytic activity – biochemical, TCAMS antimalarial set, Kinase-Glo luminescence (AID 1159587); settings: recombinant PfPK7, Kinase-Glo ATP depletion luminescence
[8] = molecular target: Calcium-dependent protein kinase 4 (Plasmodium falciparum (isolate 3D7)) (UniProt Q8IBS5); experiment: PfCDPK4 kinase inhibitors, biochemical, TCAMS library (AID 1159588; cut-off not given, nearly all actives have IC50 up to about 0.91 µM); settings: recombinant PfCDPK4, Kinase-Glo ATP depletion luminescence
Calcium-dependent protein kinase 4 (Plasmodium falciparum (isolate 3D7)), sequence (Q8IBS5 whole entry, looked up): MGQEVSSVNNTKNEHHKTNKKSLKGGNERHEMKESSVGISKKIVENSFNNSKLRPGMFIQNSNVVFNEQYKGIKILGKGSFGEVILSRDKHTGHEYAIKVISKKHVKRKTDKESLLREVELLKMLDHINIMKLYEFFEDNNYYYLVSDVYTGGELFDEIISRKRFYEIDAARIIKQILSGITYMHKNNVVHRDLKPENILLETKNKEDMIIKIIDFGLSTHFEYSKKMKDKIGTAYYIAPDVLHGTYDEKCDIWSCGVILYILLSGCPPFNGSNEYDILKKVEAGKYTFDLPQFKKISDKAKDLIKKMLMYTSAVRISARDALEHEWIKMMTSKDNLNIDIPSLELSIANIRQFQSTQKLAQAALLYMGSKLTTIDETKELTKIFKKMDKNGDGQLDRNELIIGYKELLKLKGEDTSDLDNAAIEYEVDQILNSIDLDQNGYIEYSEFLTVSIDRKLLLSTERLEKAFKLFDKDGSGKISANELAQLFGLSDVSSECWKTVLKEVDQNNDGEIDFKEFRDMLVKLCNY

Protein kinase 7 (PK7), Plasmodium falciparum 3D7 (PF3D7_0213400), sequence (Q7YTF7 1-343): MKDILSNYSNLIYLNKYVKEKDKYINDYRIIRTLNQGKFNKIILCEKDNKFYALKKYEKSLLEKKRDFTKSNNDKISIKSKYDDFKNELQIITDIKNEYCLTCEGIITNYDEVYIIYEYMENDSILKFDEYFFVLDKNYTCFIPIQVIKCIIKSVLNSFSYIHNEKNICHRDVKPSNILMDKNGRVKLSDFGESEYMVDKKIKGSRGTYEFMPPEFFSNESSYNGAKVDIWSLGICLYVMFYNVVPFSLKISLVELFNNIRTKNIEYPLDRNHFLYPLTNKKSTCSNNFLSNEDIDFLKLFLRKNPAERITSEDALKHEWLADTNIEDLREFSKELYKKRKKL
Calcium-dependent protein kinase 1 (Plasmodium falciparum (isolate 3D7)), sequence (P62344 whole entry, looked up): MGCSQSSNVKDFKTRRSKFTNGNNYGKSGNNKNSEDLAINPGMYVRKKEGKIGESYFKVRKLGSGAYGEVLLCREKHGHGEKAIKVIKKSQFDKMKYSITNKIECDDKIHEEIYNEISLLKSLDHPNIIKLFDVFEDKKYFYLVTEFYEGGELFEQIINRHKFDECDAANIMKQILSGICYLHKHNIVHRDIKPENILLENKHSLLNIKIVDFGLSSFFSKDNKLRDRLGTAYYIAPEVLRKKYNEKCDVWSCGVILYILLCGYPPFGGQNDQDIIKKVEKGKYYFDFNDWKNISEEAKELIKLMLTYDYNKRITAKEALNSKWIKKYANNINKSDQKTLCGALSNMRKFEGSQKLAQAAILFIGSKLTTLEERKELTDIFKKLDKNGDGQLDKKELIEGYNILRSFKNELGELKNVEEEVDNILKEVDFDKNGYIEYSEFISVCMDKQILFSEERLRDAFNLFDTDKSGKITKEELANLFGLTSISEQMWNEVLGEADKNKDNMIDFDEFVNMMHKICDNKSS
L-lactate dehydrogenase (Plasmodium falciparum (isolate CDC / Honduras)), sequence (Q27743 whole entry, looked up): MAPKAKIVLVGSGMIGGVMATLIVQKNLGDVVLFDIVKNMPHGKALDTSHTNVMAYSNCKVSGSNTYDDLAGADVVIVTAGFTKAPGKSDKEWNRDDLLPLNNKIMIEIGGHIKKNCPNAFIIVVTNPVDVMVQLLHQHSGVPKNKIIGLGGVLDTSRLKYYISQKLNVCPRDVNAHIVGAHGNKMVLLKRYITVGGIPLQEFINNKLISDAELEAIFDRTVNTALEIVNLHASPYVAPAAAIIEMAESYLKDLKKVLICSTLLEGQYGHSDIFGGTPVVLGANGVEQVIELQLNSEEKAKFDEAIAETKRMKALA
Plasmodium falciparum protein kinase 6 (PK6, PF3D7_1337100), sequence (Q8IDW1 1-305): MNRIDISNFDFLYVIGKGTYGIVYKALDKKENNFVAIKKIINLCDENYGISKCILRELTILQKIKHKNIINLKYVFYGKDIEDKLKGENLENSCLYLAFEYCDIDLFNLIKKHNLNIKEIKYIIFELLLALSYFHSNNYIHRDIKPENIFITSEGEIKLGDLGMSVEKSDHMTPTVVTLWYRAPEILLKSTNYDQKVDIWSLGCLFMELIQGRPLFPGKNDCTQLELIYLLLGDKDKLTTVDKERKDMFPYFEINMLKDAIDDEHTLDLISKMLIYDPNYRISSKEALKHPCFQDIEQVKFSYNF

O=C(/C=C/c1ccc2ccccc2c1)NCCCCCN1CCC(c2c[nH]c3ccccc23)CC1
active: growth inhibition [4] 90%
inactive: growth inhibition [1] 4% | inhibition [2] 18% | inhibition [3] 6% | outcome [5] | outcome [6] | outcome [7] | outcome [8]

COc1cc(Br)ccc1N1CCN(CCCCNC(=O)c2ccc(NC(=O)c3ccc(Cl)cc3)cc2)CC1
active: inhibition [2] 55% | growth inhibition [4] 96%
inactive: growth inhibition [1] 33% | inhibition [3] 1% | outcome [5] | outcome [6] | outcome [7] | outcome [8]

CC(C)(C)c1ccc(CNCCOc2ccc(Nc3nnc(-c4ccc(-c5ncc[nH]5)cc4)o3)c3ccccc23)cc1
inactive: inhibition [2] 43% | inhibition [3] 0% | outcome [5] | outcome [6] | outcome [7] | outcome [8]
active: growth inhibition [1] 88% | growth inhibition [4] 100%

CNC(=O)c1ccc2nc(-c3ccc(-c4ccccc4)cc3)n(CC3CCN(CC4CCCC4)CC3)c2c1
inactive: growth inhibition [1] 36% | inhibition [2] 13% | inhibition [3] -6% | outcome [5] | outcome [6] | outcome [7] | outcome [8]
active: growth inhibition [4] 84%

COc1ccc(C=NNc2cc(C)nc3ccccc23)cc1OC
inactive: growth inhibition [1] 8% | inhibition [2] 19% | inhibition [3] -1% | outcome [5] | outcome [6] | outcome [7] | outcome [8]
active: growth inhibition [4] 91%

Cc1cc(N[C@@H](Cc2ccccc2)C(=O)NCCCOC(C)C)nc(NCC2CCCCC2)n1
inactive: growth inhibition [1] 25% | inhibition [2] 17% | inhibition [3] -4% | outcome [5] | outcome [6] | outcome [7] | outcome [8]
active: growth inhibition [4] 94%

c1cc(CNCC2CCCO2)cc(-c2csc(-c3nc4ccccc4[nH]3)c2)c1 (stereo not drawn)
active: growth inhibition [4] 91%
inactive: growth inhibition [1] 6% | inhibition [2] 5% | inhibition [3] 2% | outcome [5] | outcome [6] | outcome [7] | outcome [8]

O=C(NCCCCCN1CCC(c2c[nH]c3ccccc23)CC1)Nc1cccc(Br)c1
active: growth inhibition [4] 84%
inactive: growth inhibition [1] -3% | inhibition [2] 39% | inhibition [3] 3% | outcome [5] | outcome [6] | outcome [7] | outcome [8]

O=C1CCCN1CCCNCc1cccc(-c2ccc(-c3nc4ccccc4[nH]3)s2)c1
inactive: growth inhibition [1] 0% | inhibition [2] -6% | inhibition [3] -3% | outcome [5] | outcome [6] | outcome [7] | outcome [8]
active: growth inhibition [4] 97%

O=C(Nc1cccc(CN2CCN(C(=O)c3cccc(F)c3)CC2)c1)c1cccs1
inactive: inhibition [2] 17% | inhibition [3] 1% | outcome [5] | outcome [6] | outcome [7] | outcome [8]
active: growth inhibition [1] 95% | growth inhibition [4] 95%

CCNc1cc(C(=O)N[C@@H](Cc2ccccc2)[C@H](O)CNCCC(C)c2ccccc2)cc(N2CCCC2=O)c1 (stereo partly drawn)
inactive: inhibition [2] 0% | inhibition [3] 3% | outcome [5] | outcome [6] | outcome [7] | outcome [8]
active: growth inhibition [1] 95% | growth inhibition [4] 99%

Cn1ncc2c3c(CCN4CCC(NCc5ccc6c(c5)NC(=O)CO6)CC4)c(Cl)cnc3ccc21
active: growth inhibition [1] 92% | growth inhibition [4] 101%
inactive: inhibition [2] 18% | inhibition [3] -2% | outcome [5] | outcome [6] | outcome [7] | outcome [8]

c1ccc(OCCCCN2CCCCC2)cc1
inactive: growth inhibition [1] 1% | inhibition [2] 2% | inhibition [3] -11% | outcome [5] | outcome [6] | outcome [7] | outcome [8]
active: growth inhibition [4] 95%

CC(C)c1ccc(CN2CCC(NC(=O)c3ccc(-c4ccccc4F)s3)CC2)cc1
active: growth inhibition [4] 81%
inactive: growth inhibition [1] 13% | inhibition [2] 46% | inhibition [3] 2% | outcome [5] | outcome [6] | outcome [7] | outcome [8]

Clc1ccc(-c2cc(-c3csc(Nc4ccncc4)n3)on2)cc1
active: growth inhibition [1] 99% | growth inhibition [4] 100%
inactive: inhibition [2] 1% | inhibition [3] 3% | outcome [5] | outcome [6] | outcome [7] | outcome [8]

COc1cccc(O)c1CN1CCC2(CCCN(Cc3ccc(F)cc3)C2)C1 (stereo not drawn)
active: growth inhibition [1] 72% | growth inhibition [4] 98%
inactive: inhibition [2] 21% | inhibition [3] 1% | outcome [5] | outcome [6] | outcome [7] | outcome [8]

O=c1cc(NCCCNCc2cccc3c2OC(F)(F)O3)[nH]c2ccccc12
inactive: growth inhibition [1] 15% | inhibition [2] 4% | inhibition [3] 7% | outcome [5] | outcome [6] | outcome [7] | outcome [8]
active: growth inhibition [4] 88%

N=C(N)c1ccc(NCc2cccc(C(=O)O)c2)cc1
inactive: inhibition [2] 7% | inhibition [3] -2% | outcome [5] | outcome [6] | outcome [7] | outcome [8]
active: growth inhibition [1] 79% | growth inhibition [4] 84%

CCOc1cc(CC)ccc1C1CCN(CCCCNC(=O)c2ccc(NC(=O)c3ccc(C#N)cc3)cc2)CC1
inactive: inhibition [3] -1% | outcome [5] | outcome [6] | outcome [7] | outcome [8]
active: growth inhibition [1] 50% | inhibition [2] 55% | growth inhibition [4] 91%

c1ccc(C(c2ccccc2)N2CCC(NCc3ccc(OCCCN4CCCCC4)cc3)CC2)cc1
inactive: inhibition [3] 4% | outcome [5] | outcome [6] | outcome [7] | outcome [8]
active: growth inhibition [1] 101% | inhibition [2] 74% | growth inhibition [4] 100%

CC(=O)N(C)c1cccc(C(=O)Nc2ccc(-c3cccc(-c4nc5c(C)cccc5[nH]4)c3)cc2)c1
inactive: inhibition [3] -2% | outcome [5] | outcome [6] | outcome [7] | outcome [8]
active: growth inhibition [1] 68% | inhibition [2] 86% | growth inhibition [4] 97%

CC(C)Cn1c2ccccc2c2nc3nc(N)nc(N)c3nc21
active: growth inhibition [4] 93%
inactive: growth inhibition [1] -1% | inhibition [2] 36% | inhibition [3] -3% | outcome [5] | outcome [6] | outcome [7] | outcome [8]

CN(C)c1ccc(-c2ccc(C(=O)NC3CCN(Cc4ccccc4)CC3)s2)cc1
active: growth inhibition [4] 92%
inactive: growth inhibition [1] 10% | inhibition [2] 20% | inhibition [3] -3% | outcome [5] | outcome [6] | outcome [7] | outcome [8]

CC(C)CN1CCCN(Cc2cccc(NC(=O)c3ccc(-c4ccccc4)cc3)c2)CC1
inactive: growth inhibition [1] 24% | inhibition [2] 30% | inhibition [3] 1% | outcome [5] | outcome [6] | outcome [7] | outcome [8]
active: growth inhibition [4] 99%

CCN1CCN(CCCCNc2c3ccccc3nc3ccccc23)CC1
active: growth inhibition [4] 100%
inactive: growth inhibition [1] -5% | inhibition [2] 22% | inhibition [3] 8% | outcome [5] | outcome [6] | outcome [7] | outcome [8]

COc1ccccc1-n1ccnc1SCC(=O)Nc1cc(C(F)(F)F)ccc1Cl
inactive: inhibition [2] -2% | inhibition [3] 2% | outcome [5] | outcome [6] | outcome [7] | outcome [8]
active: growth inhibition [1] 97% | growth inhibition [4] 97%

Cc1cc(N[C@@H](Cc2ccccc2)C(=O)NCCOc2ccccc2)nc(NCCc2ccccc2)n1
inactive: inhibition [2] 12% | inhibition [3] -1% | outcome [5] | outcome [6] | outcome [7] | outcome [8]
active: growth inhibition [1] 68% | growth inhibition [4] 101%

CC(C)(Cc1ccc(Cl)cc1)NCCCCCCNCCc1ccc(O)c(O)c1
inactive: growth inhibition [1] -7% | inhibition [2] 45% | inhibition [3] -8% | outcome [5] | outcome [6] | outcome [7] | outcome [8]
active: growth inhibition [4] 90%

O=C(Nc1ccc2c(ccn2C2CCCN(Cc3cc(F)cc(F)c3F)CC2)c1)c1ccco1 (stereo not drawn)
inactive: inhibition [2] 7% | inhibition [3] -1% | outcome [5] | outcome [6] | outcome [7] | outcome [8]
active: growth inhibition [1] 94% | growth inhibition [4] 89%

COc1cc2nc(N(C)CC3COc4ccccc4O3)nc(N)c2cc1OC (stereo not drawn)
active: growth inhibition [4] 94%
inactive: growth inhibition [1] 26% | inhibition [2] 11% | inhibition [3] -1% | outcome [5] | outcome [6] | outcome [7] | outcome [8]

CCN(CC)CCNC(=O)c1ccc(NC(=O)c2oc3c(Cl)cccc3c2C)cc1
inactive: inhibition [2] 24% | inhibition [3] 5% | outcome [5] | outcome [6] | outcome [7] | outcome [8]
active: growth inhibition [1] 68% | growth inhibition [4] 98%

c1cc(CN2CCCCC2)cc(-c2cccc(-c3nc4ccccc4[nH]3)c2)c1
active: growth inhibition [4] 100%
inactive: growth inhibition [1] 37% | inhibition [2] 39% | inhibition [3] 0% | outcome [5] | outcome [6] | outcome [7] | outcome [8]

COc1ccc2nccc([C@@H](O)CN3CCC(NC(=O)/C=C/c4ccc(Cl)c(C(F)(F)F)c4)CC3)c2c1
inactive: inhibition [2] 11% | inhibition [3] -4% | outcome [5] | outcome [6] | outcome [7] | outcome [8]
active: growth inhibition [1] 89% | growth inhibition [4] 102%

OC(CNCc1ccccc1Oc1ccccc1)c1cc(Br)cs1 (stereo not drawn)
inactive: inhibition [2] -13% | inhibition [3] -4% | outcome [5] | outcome [6] | outcome [7] | outcome [8]
active: growth inhibition [1] 79% | growth inhibition [4] 94%

CCCNC(=O)CN1CN(c2ccccc2)C2(CCN(C(=O)c3ccc(C(C)(C)C)cc3)CC2)C1=O
active: growth inhibition [1] 98% | growth inhibition [4] 99%
inactive: inhibition [2] 0% | inhibition [3] 0% | outcome [5] | outcome [6] | outcome [7] | outcome [8]

Cc1ccccc1CNc1noc(-c2c(F)cccc2Cl)n1
inactive: inhibition [2] 14% | inhibition [3] -5% | outcome [5] | outcome [6] | outcome [7] | outcome [8]
active: growth inhibition [1] 90% | growth inhibition [4] 97%

Cn1cccc1C(=O)C(=O)Nc1ccc(-c2ccc(-c3nc4ccc(F)cc4[nH]3)cc2)cc1
inactive: growth inhibition [1] 33% | inhibition [2] 44% | inhibition [3] -3% | outcome [5] | outcome [6] | outcome [7] | outcome [8]
active: growth inhibition [4] 92%

CC1(C)CC(NC(=O)NC2CCN(Cc3ccccc3)CC2)CC(C)(CNC(=O)NC2CCN(Cc3ccccc3)CC2)C1 (stereo not drawn)
active: growth inhibition [4] 93%
inactive: growth inhibition [1] 2% | inhibition [2] 10% | inhibition [3] 5% | outcome [5] | outcome [6] | outcome [7] | outcome [8]

CC(C)(C)c1cc(C(=O)N2CCN(c3ncccc3C(F)(F)F)CC2)n(Cc2ccccc2)n1
inactive: inhibition [2] -8% | inhibition [3] 1% | outcome [5] | outcome [6] | outcome [7] | outcome [8]
active: growth inhibition [1] 99% | growth inhibition [4] 100%

O=C(NCc1cccc(F)c1)c1ccc(O)c(-c2cc(Cl)cc(Cl)c2)c1
active: growth inhibition [1] 99% | growth inhibition [4] 99%
inactive: inhibition [2] 0% | inhibition [3] 1% | outcome [5] | outcome [6] | outcome [7] | outcome [8]

CCC[C@@H]([C@@H](CC1CCCCC1)C(=O)N[C@H](C(=O)Nc1nccs1)[C@@H](C)OCc1ccccc1)N(O)C=O
inactive: inhibition [3] -3% | outcome [5] | outcome [6] | outcome [7] | outcome [8]
active: growth inhibition [1] 99% | inhibition [2] 51% | growth inhibition [4] 100%
